# In PubChem BioAssay (NCATS):
# Inconclusive results are not listed. Unmarked numbers belong to inactive results. Calls follow the shape of the dose curve; as a rule, active = well fitted cell-killing curve with a large enough effect; inconclusive = small, poorly fitted or top-dose-only effect; inactive = flat fitted curve, though single readings scatter.
# Assay: Cellular viability qHTS for adrenocortical cancer (ACC) cell line NCI-H295R (AID 1963990);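 also: 0% = DMSO only wells and -100% = full killing with cytotoxic reference compound; nearly all actives have a fitted effect of over 60% in size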
# Conditions: CellTiter-Glo ATP luminescence, 48 h; series mostly up to 46.1 µM; activity change, negative = viability loss: at the top concentration
# Outline: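 Readout: CellTiter-Glo luminescence, 20 min RT. Exposure: 48 h, 37C/5% CO2. Cells: NCI-H295R, ITS-DMEM serum-free. Range: up to 46 uM. Analysis: 4PL fit, IC50 plus efficacy.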
row,Structure (SMILES),"activity change, negative = viability loss"
1,N#Cc1cccc(-c2c[nH]c3ncnc(N4CCOCC4)c23)c1,9.91%
2,O=C(O)Cc1ccc2c(c1)C(=O)c1ccccc1CO2,-10.8%
3,CN(C)C(=O)Nc1ccc(Cl)c(Cl)c1,-34.8%
4,Oc1cn2c(n1)Nc1ccc(Cl)c(Cl)c1C2,-31.1% [at 20 µM]
5,C[N+]12CCC(CC1)C(OC(=O)C(O)(c1ccccc1)c1ccccc1)C2 (stereo not given),-8.77%
6,O=C(O)P(=O)(O)O,7.83%
7,COc1c(N2C[C@@H]3CCCN[C@@H]3C2)c(F)cc2c(=O)c(C(=O)O)cn(C3CC3)c12,-15.9%
8,Cc1c(N(C)CS(=O)(=O)O)c(=O)n(-c2ccccc2)n1C,-3.95%
9,NCCNC(=O)c1ccc(Cl)cn1,-21.6%
10,CC(C)C(=O)Nc1cccc(C(F)(F)F)c1,-16.3%
11,O=c1[nH]cnc2nc[nH]c12,10.9%
12,C[C@@H]1CCN(C(=O)N2CCCC2)C[C@@H]1N(C)c1ncnc2[nH]ccc12,9.59%
13,CCCOC(=O)c1ccccc1,-5.05%
14,Cl/C(=C\n1cncn1)c1ccc(Cl)cc1Cl,-14.8%
15,Nc1ccncc1N,-14.2%
16,CC(=O)OCC(=O)[C@@]1(OC(C)=O)[C@@H](C)C[C@H]2[C@@H]3C[C@H](F)C4=CC(=O)C=C[C@]4(C)[C@@]3(F)[C@@H](O)C[C@@]21C,-5.55%
17,NC(=O)N[C@@H](CCC(=O)O)C(=O)O,-10%
18,O=C1c2cccc3c2[C@H](CCC3)CN1[C@@H]1CN2CCC1CC2,-27.8%
19,COC(=O)c1cc(Cl)ccc1NS(=O)(=O)C(F)(F)F,-0.681%
20,CCCC(=O)O[C@]1(C(=O)COC(=O)CC)CC[C@H]2[C@@H]3CCC4=CC(=O)CC[C@]4(C)[C@H]3[C@@H](O)C[C@@]21C,-4.88% [at 20 µM]
